# Records with an inconclusive call do not appear. Calls of active or inactive are those of the source. How the source made its calls: active means hit-call score of the fitted dose curve at least 0.9, where 1 is the maximum; inactive means score below 0.9.
# Assay: ATG_M_61_XSP2: Attagene TRANS-FACTORIAL Multi-Species (XSP2) HepG2 Assay for M61 Transcription Factor (Internal Marker) (AID 2283835);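 further: active means a rise in signal above the DMSO baseline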
# Protocol: ATG_XSP2_multi-species_TRANS is a cell-based, multiplexed assay created by modifying the existing Attagene TRANS-FACTORIAL system to include a panel of nuclear receptors from some or all the following species: human (Homo sapiens), mouse (Mus musculus), frog (Xenopus laevis), zebrafish (Danio rerio), chicken (Gallus gallus), and turtle (Chrysemys picta). The ECOTOX-FACTORIAL format uses HepG2, a human liver cell line, with measurements taken at 24 hours after chemical dosing in a 24-well plate. Xsp2 included 3 nM 6-alpha-fluorotestosterone and 1.5 nM norgestrel to stimulate the androgen receptor.ATG_M_61_XSP2 is one of 29 assay components measured or calculated from the ATG_XSP2_multi-species_TRANS assay. It is designed to make measurements of mRNA induction, a form of inducible reporter, as detected with fluorescence intensity signals by Reverse transcription polymerase chain reaction (RT-PCR) and Capillary electrophoresis technology.This assay endpoint, ATG_M_61_XSP2, was analyzed in the positive analysis fitting direction relative to DMSO as the negative control and baseline of activity. Using a type of inducible reporter, measures of mRNA for gain-of-signal activity can be used to understand the background control at the transcription factor-level as they relate to the gene. Furthermore, this assay endpoint can be referred to as a secondary readout, because this assay has produced multiple assay endpoints where this one serves a background control function. To generalize the intended target to other relatable targets, this assay endpoint is annotated to the background measurement intended target family, where the subfamily is internal marker.
# Human liver HepG2 cells are transiently transfected with multiple reporter transcription units (MRTUs) in 6-well plates using FuGene 6 reagent (Roche; 3 ml FuGene/1 mg DNA). The MRTU constructs are regulated by a cis-regulating element (promoter). […] A major difference between the CIS and TRANS system is that in CIS activities of endogenous TFs are measured, whereas the TRANS assay evaluates changes in activities of exogenous, chimeric NR-Gal4 proteins. […] At the end of 24 hour incubation, total RNA was isolated using TriZol reagent (Invitrogen). The isolated RNA is then reverse-transcribed using oligo(dT) primer and Mo-MLV reverse transcriptase (Invitrogen) with DNAse I (Ambion) treatment for 30 min. The one-tenth of the produced cDNA was amplified by PCR using Taq DNA polymerase (Invitrogen) and two reporter sequence-specific primers. The PCR products were fluorescently labeled by primer extension with 6-arboxyfluorescein (6-FAM) 5'-labeled reporter sequence-specific primer (2 min at 95 C, 20 s at 68 C and 10 min at 72 C) and these products were digested with 5U of HpaI (New England Biolabs) for 2h at 37 C. The fragments were purified using Qiaquick PCR columns (Qiagen), analyzed on an ABI 3130xL genetic analyzer (Applied Biosystems) with peak positions identified by using a set of X-rhodamine (ROX)-labeled MapMarker1000 molecular weight standards (BioVentures). The raw capillary electrophoresis data was processed using Attagraph software (Attagene).
row,Structure (SMILES),outcome
1,CC1(C)CCC(Cc2ccc(Cl)cc2)C1(O)Cn1cncn1 (stereo not given),inactive
2,O=S(=O)(c1ccc(Cl)cc1)c1ccc(Cl)cc1,inactive
3,CC(=O)C=C(C)C,inactive
4,CC(C)C1CCC(Cc2ccc(Cl)cc2)C1(O)Cn1cncn1 (stereo not given),inactive
5,O=C1C2(Cl)C3(Cl)C4(Cl)C(Cl)(Cl)C5(Cl)C3(Cl)C1(Cl)C5(Cl)C24Cl (stereo not given),inactive
6,C[C@H]1CCCC(=O)CCC/C=C/c2cc(O)cc(O)c2C(=O)O1,inactive
7,Oc1c(I)cc(I)cc1I,inactive
8,COP(=O)(OC)O/C(=C\Cl)c1cc(Cl)c(Cl)cc1Cl,inactive
9,CC(C)(C)c1cc(O)ccc1O,inactive
10,CC12CC1(C)C(=O)N(c1cc(Cl)cc(Cl)c1)C2=O (stereo not given),inactive
11,C[C@]12CCC(=O)C[C@@H]1CC[C@@H]1[C@@H]2CC[C@]2(C)[C@@H](O)CC[C@@H]12,inactive
12,Clc1ccc(C2(Cn3cncn3)CC(Br)CO2)c(Cl)c1 (stereo not given),inactive
13,Oc1ccc(-c2ccccc2)cc1,inactive
14,C[C@]12CC[C@H](O)CC1=CC[C@@H]1[C@@H]2CC[C@]2(C)C(=O)CC[C@@H]12,inactive
15,CC(C)(C)CC(C)(C)c1ccc(O)cc1,inactive

# Source: PubChem BioAssay (EPA / NIEHS)
